Screens deposited in PubChem BioAssay by several laboratories.
Fluor 339 460: intrinsic fluorescence of library compounds, ex339/em460 – biochemical, MLSMR library, data from DPM-DC assay, artefact control, profiling panel; 65,000 compounds, 5.5% hits; compound autofluorescence, ex339/em460 nm, NADH buffer; active compounds read high; 1 = no-compound wells, NADH background; fluorescence fold increase at 10 µM;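 active = at 10 µM, mean starting fluorescence two-fold or more over control wells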;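 also: signal is the first read of a kinetic run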
NADH coupling: inhibitors of PK/LDH coupling enzymes, profiling panel, artefact control, biochemical, MLSMR library. 65,000 compounds, 0.02% hits. AID 774, 2007. coupled PK/LDH NADH assays, four targets. IC50, µM (highest dose often 10 µM);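 active = single-dose screening hits from any of four coupled enzyme assays that gave an IC50 when retested across doses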;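 also: the DPM-DC format reads NADH fluorescence rather than 340 nm absorbance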
DUSP1 inh: MKP-1 phosphatase inhibitors, primary screen, biochemical, in vitro; Dual specificity protein phosphatase 1 (Homo sapiens), P28562; recombinant MKP-1, OMFP hydrolysis fluorescence; inhibition, %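 (compounds tested at a single concentration somewhere between 10 and 100 µM)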; 65,000 compounds, 0.15% hits; AID 374, 2006;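 active = inhibition above about 50%, limit read from the data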
Target sequence (P28562 whole entry, looked up): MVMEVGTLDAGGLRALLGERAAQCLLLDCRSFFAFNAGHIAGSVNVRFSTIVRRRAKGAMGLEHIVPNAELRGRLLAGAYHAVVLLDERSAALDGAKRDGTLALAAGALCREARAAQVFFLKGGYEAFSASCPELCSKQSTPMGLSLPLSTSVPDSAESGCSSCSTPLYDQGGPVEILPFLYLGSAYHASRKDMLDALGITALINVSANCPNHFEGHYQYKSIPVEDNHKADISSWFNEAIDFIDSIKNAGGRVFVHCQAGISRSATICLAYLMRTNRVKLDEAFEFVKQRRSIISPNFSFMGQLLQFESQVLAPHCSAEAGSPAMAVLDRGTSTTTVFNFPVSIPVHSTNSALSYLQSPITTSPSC
Hsp90 block: tumor Hsp90 inhibitors, primary screen, cell lysate, fluorescence polarization, NCI-N417 lysate; Cy3B-geldanamycin FP displacement; 64,000 compounds, 0.35% hits; Heat shock protein HSP 90-alpha (Homo sapiens), P07900; inhibition, % at 30 µM;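 active = inhibition above 50%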
Abs 340nm: compound light absorbance at 340 nm, profiling panel, artefact control, biochemical, MLSMR library, data from PS, PMK, MK assays. compound absorbance at 340 nm, fold over control. fold change at 10 µM. 65,000 tested, under 10 active. AID 708, 2007;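 active = at 10 µM dose, initial 340 nm absorbance at least 2 fold that of control wells; inactive = change under 2 fold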;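 also: initial absorbance extrapolated from kinetic A340 decline of NADH oxidation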
Cdc25B inh: inhibitors of Cdc25B phosphatase catalytic domain, primary screen, biochemical, OMFP fluorescence; M-phase inducer phosphatase 2 (Homo sapiens), P30305; recombinant Cdc25B, OMFP fluorescence Ex485/Em525; inhibition, %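 (compounds tested at 10 µM final in the well)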; 65,000 compounds, 0.1% hits; AID 368, 2006; in the data active = inhibition above about 50%
Of the large screens only hits and unclear results are named; the others gave an inactive call. The list is not random: actives were taken first. Their share in the collection is about 5.7%.

CCOC(=O)N1CCC(NC(=O)c2cccn3c(=O)c4cc(Br)ccc4nc23)CC1	Fluor 339 460 2.24, DUSP1 inh 52.9
COc1ccc2c(C)c(Cl)c(=O)oc2c1	Fluor 339 460 2.2
CCc1c(C)c2ccc(OCC(=O)OC)cc2oc1=O	Fluor 339 460 2.9
CC(C)CNc1oc(-c2ccc(F)cc2)nc1C#N	Fluor 339 460 2.4
O=C(O)CC1CCCc2ccccc2C1O (configuration not stated)	none (no result: Fluor 339 460, NADH coupling, DUSP1 inh, Abs 340nm, Cdc25B inh)
CC(C)c1nc(NCCN2CCOCC2)c(C#N)c2c1COC(C)(C)C2	none
CC(=O)c1ccc(NC(=O)CSc2nnc(Cc3cccn3C)n2-c2ccc(F)cc2)cc1	Hsp90 block 87
Cn1c(=O)c2c(nc(SC3C(=O)CC(C)(C)CC3=O)n2C)n(C)c1=O	none
COc1ccc(OC)c(S(=O)(=O)N2CCN(c3c(C)cccc3C)CC2)c1	none
Cc1nc(SCC(=O)N2CCN(c3ccccc3)CC2)c2c(=O)n(C)c(=O)n(C)c2n1	none
COc1ccc(OC)c(NC(=O)CSc2nnc(CNc3ccc(C)cc3C)o2)c1	none
COc1ccc(C2C=C(c3ccc(Cl)cc3)Nc3nc(NC(C)=O)nn32)cc1 (configuration not stated)	Fluor 339 460 2.3
O=C(O)Cn1c(-c2ccccc2)nc2ccccc21	none
N#Cc1nc(-c2ccc(F)cc2)oc1NCc1cccc2c1OCO2	none
CC1CN(c2oc(-c3ccccc3Cl)nc2C#N)CC(C)O1 (configuration not stated)	none
COc1ccc(CCN(Cc2cc3cc(C)ccc3[nH]c2=O)C(=O)N2CCCC2)cc1OC	none
COc1ccc(S(=O)(=O)N2CCCCC2)cc1C(C)C	none
CC(=O)Nc1nc2n(n1)C(c1ccc(Cl)cc1)C=C(C)N2 (configuration not stated)	Fluor 339 460 4.9
COc1cc2c(cc1NC(=O)CN(C)Cc1nc3ccccc3c(=O)[nH]1)oc1ccccc12	none
COc1ccc(CN(Cc2cc3cc4c(cc3[nH]c2=O)OCO4)C(=O)NC2CCCCC2)cc1	Fluor 339 460 2.5
COC(=O)c1[nH]c2cccc(Cl)c2c1NC(=O)CN1CCN(CCO)CC1	none
COc1ccc(C(=O)NCCCn2ccnc2)cc1	none (no result: Hsp90 block)
N#Cc1c(-c2ccco2)nc(NCC2CCCO2)[nH]c1=O (configuration not stated)	none
COCCNC(=O)c1c(N)n(CCCn2ccnc2)c2nc3ccccc3nc12	Fluor 339 460 3.84
Nc1cc(N)cc(-c2nc3ccccc3[nH]2)c1	Fluor 339 460 2.16
CC1=CC(C#N)(C#N)C(C#N)(C#N)C(c2ccccc2)N1 (configuration not stated)	Fluor 339 460 3.1, Hsp90 block 51
COC(=O)c1ccc(COc2ccc(C3C4=C(CCCC4=O)Nc4onc(C)c43)cc2)cc1 (configuration not stated)	Fluor 339 460 2.4
O=C(NC1CCCCC1)N(CCN1CCOCC1)Cc1cc2cc3c(cc2[nH]c1=O)OCCO3	Fluor 339 460 4.4
CC1CN(C(=O)Cc2ccc(-c3ccccc3)cc2)CC(C)O1 (configuration not stated)	none
CC1CCCCN1c1nnc(NC(=O)Cn2c(=O)oc3ccccc32)s1 (configuration not stated)	none
COC(=O)Cc1c(C)c2ccc(OCC(=O)N3CCOCC3)cc2oc1=O	Fluor 339 460 2.9
CC(=O)Nc1nc2n(n1)C(c1ccc(F)cc1)C=C(c1ccccc1)N2 (configuration not stated)	Fluor 339 460 3.4
Nc1nc(-c2nc3ccccc3[nH]2)cs1	none
COc1ccc(-c2nc3n(c(=O)c2C#N)CCCS3)cc1	Fluor 339 460 2
COc1ccc(Cl)cc1NC(=O)CSc1nncn1-c1cccnc1	none
COc1ccc(-c2nc(C#N)c(N3CCCCCC3)o2)cc1OC	Fluor 339 460 3.9
Cc1ccc(NC(=O)CSc2nnc(Cc3cccn3C)n2-c2ccc(F)cc2)cc1	none
COC(=O)c1[nH]c2cccc(OC)c2c1NC(=O)CN1CCOCC1	Fluor 339 460 2.9
Cc1ccc2[nH]c(=O)c(CN(CCCN3CCOCC3)C(=O)NC3CCCCC3)cc2c1	none
CSC1=C(C#N)C(C)CC(=O)N1 (configuration not stated)	none
COc1ccc(OC)c(-n2c(N)c(C(=O)NCC3CCCO3)c3nc4ccccc4nc32)c1 (configuration not stated)	Fluor 339 460 2.1
O=S(=O)(c1ccc2c(c1)C(=NO)c1cc(S(=O)(=O)N3CCCCC3)ccc1-2)N1CCCCC1	Fluor 339 460 2.02
Oc1ccccc1Cn1c(-c2ccccc2O)nc2ccccc21	Fluor 339 460 3.81
CCOc1ccc(-c2nc3n(c(=O)c2C#N)CCCS3)cc1	Fluor 339 460 2.8
O=C(Nc1ccccc1C(=O)N1CCN(c2ccccc2)CC1)c1ccco1	none
CC#CCN(CC#CC)S(=O)(=O)c1ccc(-n2cnnn2)c(OC)c1	none
COc1ccc(-n2c(N)c(C(=O)NCC3CCCO3)sc2=S)cc1 (configuration not stated)	none
CCOc1ccc2nc(NCCNC(=O)CC)c(C#N)cc2c1	Fluor 339 460 3.82
COc1ccc(-c2cc(C(=O)OCC(=O)N(C)C)c3ccccc3n2)cc1	Fluor 339 460 2.5
COc1ccccc1OCc1nc(C#N)c(N2CC(C)CC(C)C2)o1 (configuration not stated)	none
CCCCNc1cc(NC(C)=O)cc2cc(OC)c(OC)cc12	Fluor 339 460 2.1
Cc1cc(NC(=O)COC(=O)COc2ccc3c(c2)CCC3)no1	none
Cc1ccc(-c2nc(NC(=O)CSc3nnc4scc(-c5ccccc5)n34)ns2)cc1	none
COc1ccc(-c2nc(C#N)c(N3CCCCCC3)o2)cc1	Fluor 339 460 2.3
CCn1c(SCC(=O)Nc2nc3ccc(OC)cc3s2)nc2c1c(=O)n(C)c(=O)n2C	DUSP1 inh 50.0
Cn1nnnc1SCc1cn2cccnc2n1	Fluor 339 460 3.3
O=C(c1sc2ccccc2c1Cl)N(Cc1ccco1)C1CCS(=O)(=O)C1 (configuration not stated)	Hsp90 block 54.3
Oc1ccccc1-c1nnc(-c2ccc(C(F)(F)F)cc2)o1	Fluor 339 460 2.49
